Here are results for 14 compounds from PubChem BioAssay AID1923 (Vanderbilt High Throughput Screening Facility, 2009).

The source made the active and inactive calls.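 The calls were made as follows: active = compound that boosted calcium signal to a low acetylcholine dose in a dose-dependent way; inactive = the rest.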

Sequence of Muscarinic acetylcholine receptor M4 (Rattus norvegicus) (P08485 whole entry, looked up): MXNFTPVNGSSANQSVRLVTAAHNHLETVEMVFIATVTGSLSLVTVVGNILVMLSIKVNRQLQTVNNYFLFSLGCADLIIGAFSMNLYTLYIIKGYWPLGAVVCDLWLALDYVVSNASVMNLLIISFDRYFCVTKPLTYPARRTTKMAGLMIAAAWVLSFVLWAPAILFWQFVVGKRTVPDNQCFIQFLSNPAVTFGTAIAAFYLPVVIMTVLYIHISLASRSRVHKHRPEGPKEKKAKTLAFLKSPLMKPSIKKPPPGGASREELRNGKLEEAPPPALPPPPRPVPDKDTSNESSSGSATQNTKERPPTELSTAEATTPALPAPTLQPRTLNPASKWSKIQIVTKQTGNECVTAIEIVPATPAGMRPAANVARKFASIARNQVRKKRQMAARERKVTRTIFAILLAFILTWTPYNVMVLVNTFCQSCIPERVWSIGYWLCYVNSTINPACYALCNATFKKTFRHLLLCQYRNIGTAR

The assay concerns the target Muscarinic acetylcholine receptor M4 (Rattus norvegicus) (UniProt P08485). Nature of the assay: potentiation of acetylcholine response at rM4 – cell-based, analogs, calcium mobilization, Gqi5, SAR follow-up (AID 1923). To be noted: CHO-K1 rM4/Gqi5, calcium mobilization Fluo-4, ACh EC20.
Regarding `COc1ccc(CNC(=O)c2sc3nc(OCc4ccncc4)cc(C)c3c2N)cc1`, the outcome was “active; fitted 1.97 uM”.
The result for `Cc1cc(OCc2ccncc2)nc2sc(C(=O)NCc3cccc(F)c3F)c(N)c12` reads “active; fitted 1.61 uM”.
The result for `Cc1cc(OCCCN(C)C)nc2sc(C(=O)NC3COC3)c(N)c12` reads “active; fitted 2.58 uM”.
The result for `Cc1cc(OCCN2CCOCC2)nc2sc(C(=O)NC(C)(C)C)c(N)c12` reads “active; fitted 8.73 uM”; that for `COCCCNC(=O)c1sc2nc(OCCN3CCOCC3)cc(C)c2c1N`, “active; fitted 6.25 uM”.
As to `COc1ccc(CNC(=O)c2sc3nc(OC(C)C)cc(C)c3c2N)cc1`, the result was inactive.
With `Cc1cc(OCc2ccccn2)nc2sc(C(=O)NCc3cc(F)ccc3F)c(N)c12` the entry was “inactive”; with `Cc1cc(OCCN2CCOCC2)nc2sc(C(=O)NC(C)C)c(N)c12`, “active; fitted 7.15 uM”.
The result for `COc1ccc(CNC(=O)c2sc3nc(OCc4cccnc4)cc(C)c3c2N)cc1` reads “active; fitted 2.21 uM”; that for `CCCOc1cc(C)c2c(N)c(C(=O)NCc3ccc(OC)cc3)sc2n1`, “inactive”; that for `COc1ccc(CNC(=O)c2sc3nc(OCC4CCCN(C)C4)cc(C)c3c2N)cc1` (centres undefined), “inactive”.
Take `COc1ccc(CNC(=O)c2sc3nc(OCc4ccccn4)cc(C)c3c2N)cc1`: the outcome is “active; fitted 1.77 uM”.
As to `Cc1cc(OCc2ccccn2)nc2sc(C(=O)NCc3cccc(F)c3F)c(N)c12`, the outcome was “active; fitted 5.4 uM”.
The result for `COc1ccc(CNC(=O)c2sc3nc(OCCN4CCCC4)cc(C)c3c2N)cc1` reads “active; fitted 8.24 uM”.
